Test [1] in a line: CCTE_Padilla_ZF_Score.General: CCTE's 144 Hour Post-fertilization zebrafish Assay Score for General Malformation, Padilla Lab (AID 2284411). The procedure, abridged:
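Malformation, death and hatching were scored at 6 dpf by two blinded observers under a stereo microscope. Embryos were dosed singly from 6-8 hpf in sealed plates of 10% Hanks' at 26C and rinsed on 5 dpf; DMSO baseline.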

The test system of another test is SERPINA7 (gene 6906). In words: CCTE_GLTED_hTBG: CCTE's human Thyroxine-binding Globulin (TBG) Inhibition Assay, Great Lakes Toxicology and Ecology Division (GLTED) Lab (AID 2284343; active means hit-call score of the fitted dose curve at least 0.9, where 1 is the maximum;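 further: active chemicals lower fluorescence versus DMSO baseline by displacing probe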). A digest of the protocol:
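Fluorescence (ex 380/em 475) reports ANSA displaced from human TBG after a 2 h incubation with test chemical, without cells. Loss of signal indicates displacement, with DMSO serving as baseline.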

Another test concerns IYD (gene 389434). In words: CCTE_GLTED_hIYD: CCTE's human Iodotyrosine Deiodinase (xIYD) Inhibition Assay, Great Lakes Toxicology and Ecology Division (GLTED) Lab (AID 2284317; active means hit-call score of the fitted dose curve at least 0.9, where 1 is the maximum;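 further: cell-free human IYD enzyme made in baculovirus insect cells; iodide freed from monoiodotyrosine measured by cerium arsenite color change at 420 nm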). The procedure, abridged:
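Cell-free; baculovirus/insect-cell hIYD + MIT substrate + chemical, 3 h. Dowex column cleanup, then Ce4+/As3+ Sandell-Kolthoff read at A420 nm. Triplicate plates; normalized to 3-nitro-L-tyrosine (positive) and DMSO/NaOH (solvent).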

Test [2] can be described thus: CCTE_Deisenroth_5AR_NBTE_donor: CCTE's 5alpha-reductase NanoBRET Target Engagement Assay […], Deisenroth Lab (AID 2284319). Particulars: actives raise or lower the signal. The procedure, abridged:
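SRD5A2-NanoLuc, HEK293T, 20 h expression. Chemical 10 nM - 29.9 uM, 8 conc, duplicate; 3 h preincubation + 2 h testosterone tracer. Nano-Glo substrate plus extracellular NanoLuc inhibitor; donor lum 460 nm. DMSO baseline, bidirectional fit.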

Test [3] in a line: CCTE_Deisenroth_5AR_NBTE_acceptor: CCTE's 5alpha-reductase NanoBRET Target Engagement Assay - Autofluorescence Screen, Deisenroth Lab (AID 2284321).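 Further: compound fluorescence in the acceptor channel under 460 nm excitation flags autofluorescence artifacts.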 Particulars: actives raise or lower the signal. The procedure, abridged: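 Chemicals diluted to a nominal 100 uM in DMSO were scanned at 460 nm excitation. Samples were read in three independent runs (n=3). Gain or loss of acceptor signal was fitted relative to DMSO.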
(In general: In BRET a luciferase serves as donor, and the signal depends on an acceptor being close.)

The next test deals with SRD5A2 (gene 6716). In words: CCTE_Deisenroth_5AR_NBTE_ratio: CCTE's 5alpha-reductase NanoBRET Target Engagement Assay - Ratio, Deisenroth Lab (AID 2284322). To be noted: actives raise or lower the signal. The procedure, abridged:
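SRD5A2-NanoLuc HEK293T; cmpd 10 nM-29.9 uM, 3 h preinc + testosterone tracer 2 h; NanoBRET ratio 650/460; bidirectional fit vs DMSO.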

A further test has as its system TTR (gene 7276). Kind of test: CCTE_GLTED_hTTR_0.125uM: CCTE's human Transthyretin (hTTR) Inhibition Assay, with 0.125uM TTR, Great Lakes Toxicology and Ecology Division (GLTED) Lab (AID 2284431).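 Further: hits lower the fluorescence signal relative to DMSO baseline.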 A digest of the protocol: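 Probe-displacement format: chemicals competing for the T4 site release ANSA from 0.125uM TTR during a 2 h incubation, measured by fluorescence at 380 excitation and 475 emission.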

The nature of test [4]: CCTE_Deisenroth_H295R-HTRF_384WELL_ESTRADIOL: CCTE's H295R-HTRF Assay Evaluation of Estradiol Concentration, Deisenroth Lab (AID 2284361). To be noted: actives raise or lower the signal. The procedure, abridged: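 Estradiol secreted into medium by H295R adrenocortical cells, quantified by HTRF after 48 h dosing over a nine-point 0.001 - 100 uM final range; gain or loss versus DMSO. Parallel ATP-luminescence viability readout; n=5 experiments.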
(In TR-FRET formats the signal depends on donor and acceptor labels being close together.)

Test [5] in a line: CCTE_Deisenroth_H295R-HTRF_384WELL_TESTOSTERONE: CCTE's H295R-HTRF Assay Evaluation of Testosterone Concentration, Deisenroth Lab (AID 2284373). Particulars: actives raise or lower the signal. A digest of the protocol:
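Secreted testosterone was quantified by HTRF immunoassay of medium from human adrenocortical H295R cells after 48 h chemical exposure at 0.001–100 uM final. Gain or loss was fitted against DMSO. ATP-based viability was read on matched wells, five experimental replicates.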

Test [6] can be described thus: CCTE_Deisenroth_H295R-HTRF_384WELL_CTOX: Cytotoxicity Assessment in CCTE's H295R-HTRF Assay, Deisenroth Lab (AID 2284380; active means hit-call score of the fitted dose curve at least 0.9, where 1 is the maximum). A digest of the protocol:
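Luminescent ATP viability readout (CellTiter-Glo 2.0), multiplexed on plates used for hormone sampling, after 48 h chemical exposure. Human H295R cells; final concentrations 0.001–100 uM in nine steps, technical triplicates, five experiments; DMSO baseline.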

Test [7] can be described thus: IUF_NPC2-5_cytotoxicity_120hr: Cytotoxicity Assessment at 120 hours in the Leibniz Research Institute for Environmental Medicine (IUF) Neural Progenitor Cell Migration and Differentiation Assay (NPC2-5) (AID 2284307; active means hit-call score of the fitted dose curve at least 0.9, where 1 is the maximum). A digest of the protocol:
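Fluorescence (RFU) from LDH-driven resazurin reduction in medium supernatants measured loss of membrane integrity after 120 h of compound exposure of differentiating primary human neural progenitor spheres on an extracellular matrix.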

Test [8] is described as follows: IUF_NPC2-5_cell_number_120hr: Cell Number Assessment at 120 hours in the Leibniz Research Institute for Environmental Medicine (IUF) Neural Progenitor Cell Migration and Differentiation Assay (NPC2-5) (AID 2284308).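 Further: count of Hoechst-stained nuclei in migration zone around plated human neural progenitor spheres.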 A digest of the protocol:
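Cell number is taken as all Hoechst-positive nuclei detected in the area into which cells migrate out of the sphere, scored at 120 h and referenced to DMSO solvent control, which was kept at no more than 0.1%.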

Test [9] can be described thus: IUF_NPC2-5_viability_120hr: Viability Assessment at 120 hours in the Leibniz Research Institute for Environmental Medicine (IUF) Neural Progenitor Cell Migration and Differentiation Assay (NPC2-5) (AID 2284312). The procedure, abridged:
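Human fetal (GW 16-19) neural progenitor spheres of 0.3 mm were plated on poly-D-lysine/laminin in N2 differentiation medium and exposed from day 0 for 120 h, with half-medium refresh at day 3. Viability was read as alamar blue resazurin-to-resorufin fluorescence against DMSO.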

A short description of test [10]: CCTE_Mundy_HCI_iCellGluta_NOG_NeuriteLength: CCTE's Neurite Outgrowth Assay in iCellGluta cells for Neurite Length, Mundy Lab (AID 2284318; active means hit-call score of the fitted dose curve at least 0.9, where 1 is the maximum). The procedure, abridged: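 Automated high-content imaging of betaIII-tubulin (Alexa Fluor-488) and Hoechst-stained cells gave neurite length, normalized to the DMSO baseline.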
Test [11] can be described thus: IUF_NPC1_cytotoxicity_72hr: Cytotoxicity Assessment at 72 hours in the Leibniz Research Institute for Environmental Medicine (IUF) Neural Progenitor Cell Proliferation Assay (NPC1) (AID 2284332; active means hit-call score of the fitted dose curve at least 0.9, where 1 is the maximum;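 further: rising LDH signal means more cytotoxicity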). A digest of the protocol:
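LDH in supernatant, resazurin→resorufin fluorescence (RFU), 72 h exposure, no re-dosing. Cells: primary hNPC spheres, one per well, EGF+FGF medium, 37C/5% CO2, pH 7.2-7.6. Fit: positive direction vs baseline and dynamic range.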

Test [12] is described as follows: CCTE_Mundy_HCI_iCellGluta_NOG_NeuriteCount: CCTE's Neurite Outgrowth Assay in iCellGluta cells for Neurite Count, Mundy Lab (AID 2284342; active means hit-call score of the fitted dose curve at least 0.9, where 1 is the maximum;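 further: chemical exposure about 48 hours starting 2 hours after plating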).
A short description of test [13]: CCTE_Mundy_HCI_iCellGluta_NOG_NeuronCount: CCTE's Neurite Outgrowth Assay in iCellGluta cells for Neuron Count, Mundy Lab (AID 2284340; active means hit-call score of the fitted dose curve at least 0.9, where 1 is the maximum;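 further: cells fixed about 48 h after compound addition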). The procedure, abridged: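 Neuron count read by automated high-content imaging of Hoechst 33342 and betaIII-tubulin/Alexa Fluor-488 labelling in human iPSC glutamatergic neurons. Activity fitted relative to DMSO.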

Structures are written as SMILES. Inconclusive results are not listed. Activity calls are given as the source filed them. How the source made its calls, unless noted: active means hit-call score of the fitted dose curve at least 0.9, where 1 is the maximum; inactive means score below 0.9.

The results in this text go back to PubChem BioAssay (EPA / NIEHS).

Turning to `O=C1CCCCCCCCCCCCCCO1`, in [1], the result was inactive.
Usually AC50 stands for the concentration at which the activity in the assay is half-maximal. For `c1ccc(CCCc2ccccn2)cc1`, in the test on SERPINA7 (gene 6906), the AC50 was 22.2 µM (active).
Take `CCCCCCCCCCCCCCCC(=O)OC[C@H](O)[C@H]1OC(=O)C(O)=C1O`: the AC50 in the test on IYD (gene 389434) is 25.6 µM (active). For the same compound, the compound was called inactive (in [2]; in [3]; in the test with SRD5A2 (gene 6716)).
With `CCCCC(CC)COCCC#N` (stereo not drawn), the call in test [1] was inactive.
As to `O=C(O)c1cn(C2CC2)c2cc(N3CCNCC3)c(F)cc2c1=O`, in test [1], the compound was classed as inactive.
Still for that read-out and setting: to `CCn1c2ccccc2c2cc(N)ccc21` belongs “inactive”.
Regarding `O=C1OC2(c3cc(Br)c(O)c(Br)c3Oc3c2cc(Br)c(O)c3Br)c2c(Cl)c(Cl)c(Cl)c(Cl)c21`, the AC50 in the test on IYD (gene 389434) was 23.7 µM (active).
Consider `CCCCCCCCCCCCCCCC(=O)O`, for which the AC50 with IYD (gene 389434) is 80.9 µM (active).
For the compound `CCN(CC)c1ccc2c(-c3ccccc3C(=O)O)c3ccc(=[N+](CC)CC)cc-3oc2c1`, the result in test [2] and in test [3] was inactive. Moreover, the AC50 with SRD5A2 (gene 6716) was 22.1 µM (active).
For the compound `CCCCCCCCCCCCCOS(=O)(=O)O`, the AC50 in the test with IYD (gene 389434) was 34.2 µM (active); in [2], 50 µM (active); in test [3] it was 43.2 µM (active); with SRD5A2 (gene 6716) it was 81.8 µM (active); with SERPINA7 (gene 6906), 31 µM (active); in the test on TTR (gene 7276) it was 1.6 µM (active).
On to `C#C[C@]1(O)CC[C@H]2[C@@H]3CCC4=Cc5oncc5C[C@]4(C)[C@H]3CC[C@@]21C`, for which the half-maximal activity concentration (AC50) was 38.2 µM (active) in test [4] and 0.362 µM (active) in test [5]. Besides, the result in test [6] was inactive.
With `CCCCCC(CO)CCC` (stereo not drawn), the compound was called inactive (in test [2]; in [3]; in the test on SRD5A2 (gene 6716)).
For the compound `O=Nc1ccc(Nc2ccccc2)cc1`, the AC50 in test [2] was 23.4 µM (active); in test [3], 50 µM (active); with SRD5A2 (gene 6716) it was 75.4 µM (active); with SERPINA7 (gene 6906), 15.9 µM (active); in the test with TTR (gene 7276), 7.46 µM (active).
Turning to `CCN(CC)c1ccc(C(=C2C=CC(=[N+](CC)CC)C=C2)c2ccc(S(=O)(=O)O)cc2S(=O)(=O)[O-])cc1`, the compound was classed as inactive in [2]. Further, the concentration at half-maximal activity (AC50) in test [3] is 13 µM (active); in the test on SRD5A2 (gene 6716), 3.22 µM (active).
In the case of `O=C1c2ccccc2C(=O)N1SC1CCCCC1`, in the test on SERPINA7 (gene 6906), the half-maximal activity concentration (AC50) was 29.4 µM (active).
In the case of `CN(C)C(=N)N=C(N)N`, the call in test [7], in [8], in test [9], in test [10], in [11] and in test [12] was inactive.
Turning to `CCCCCCCCC=O`, the call in [1] was inactive.
Consider `CSc1nc(NC2CC2)nc(NC(C)(C)C)n1`, for which the concentration at half-maximal activity (AC50) with TTR (gene 7276) is 10.8 µM (active).
For the compound `O=C(Oc1ccccc1)c1ccc(O)cc1`, the AC50 in the test on SERPINA7 (gene 6906) is 12.6 µM (active); in the test with TTR (gene 7276), 0.326 µM (active).
`Cc1ccc(S)cc1`: the AC50 with SERPINA7 (gene 6906) was 1.59 µM (active).
`BrC1CCC(Br)C(Br)CCC(Br)C(Br)CCC1Br` (stereo not drawn): the outcome (in [2]; in [3]; in the test with SRD5A2 (gene 6716)) was inactive.
Take `CC(C)=CCCC(C)=CCCC(C)=CCO`: the AC50 in the test on TTR (gene 7276) is 19.9 µM (active).
Take `O=c1cc(-c2ccccc2)oc2cc(O)cc(O)c12`: the AC50 in the test on TTR (gene 7276) was 0.06 µM (active).
On to `CC1CC(OC(=O)c2ccccc2O)CC(C)(C)C1` (stereo not drawn), for which the outcome (in test [2]; in test [3]; with SRD5A2 (gene 6716)) was inactive.
Take `CCCCCCCCCC=O`: in [1], the compound was classed as inactive. In the test with TTR (gene 7276), the AC50 was 9.95 µM (active).
Consider `CCCCCCCCCCCCCC(=O)O`, for which the AC50 was 100 µM (active) in the test with IYD (gene 389434) and 1.93 µM (active) with TTR (gene 7276). Also, the call (in test [2]; in test [3]; in the test with SRD5A2 (gene 6716)) was inactive.
For `N#Cc1ccc(CC(=NNC(=O)Nc2ccc(OC(F)(F)F)cc2)c2cccc(C(F)(F)F)c2)cc1`, the result in test [7], in [8], in test [9], in test [10], in test [11] and in [13] was inactive.
Consider `O=[N+]([O-])c1cc(C(F)(F)F)ccc1Cl`, for which, in test [1], the result was inactive.
For `CC(C)c1ccc(C(C)C)cc1`, the call in test [1] was inactive.
As to `CC(C)=CCC[C@](C)(O)[C@@H]1CC=C(C)CC1`, the compound was called inactive (in test [2]; in test [3]; with SRD5A2 (gene 6716)). The AC50 with SERPINA7 (gene 6906) is 19.2 µM (active).
